Counter-ions that a name gives are not always drawn. ± gives the standard deviation of the averaged measurements.
Columns and labels:
Test in all cases: cell viability (% of vehicle); higher = less cytotoxic
Conditions in all cases: 10 µM; 72 h
HCI01 = test system: HCI01 (cells of a triple-negative basal-like breast cancer xenograft)
HCI03 = test system: HCI03 (cells of an ER-positive luminal breast cancer xenograft)
HCI09 = test system: HCI09 (cells of a triple-negative luminal androgen receptor type breast cancer xenograft)
HCI11 = test system: HCI11 (cells of an ER-positive luminal breast cancer xenograft)
HCI13 = test system: HCI13 (cells of an ER-positive luminal breast cancer xenograft)
HCI16 = test system: HCI16 (cells of a triple-negative basal-like breast cancer xenograft)
UCD52 = test system: UCD52 (cells of a triple-negative basal-like breast cancer xenograft)
WHIM2 = test system: WHIM2 (cells of a triple-negative basal-like breast cancer xenograft)
WHIM30 = test system: WHIM30 (cells of a triple-negative basal-like breast cancer xenograft)
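Further: PDX cells carrying CMV promoter-driven luciferase, viability read as total photon flux per second by IVIS imaging following D-luciferin, vehicle control 0.1% DMSO.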

Structure (SMILES)	cell viability (HCI01)	cell viability (HCI03)	cell viability (HCI09)	cell viability (HCI11)	cell viability (HCI13)	cell viability (HCI16)	cell viability (UCD52)	cell viability (WHIM2)	cell viability (WHIM30)
Cc1nc2n(c(=O)c1CCN1CCC(c3noc4cc(F)ccc34)CC1)CCCC2 [Risperidone]	133 ± 7.9	82.8	107 ± 61	105	118 ± 38	107	83.8 ± 11	86 ± 25	128 ± 15
CCOc1cc(C(CS(C)(=O)=O)N2C(=O)c3cccc(NC(C)=O)c3C2=O)ccc1OC (configuration not stated)	161 ± 13	149	112.6 ± 0.15	121	150 ± 16	135	117 ± 13	118 ± 7.6	140 ± 16
CC1c2cccc(O)c2C(O)=C2C(=O)C3(O)C(O)=C(C(N)=O)C(=O)C(N(C)C)C3C(O)C21.Cl (configuration not stated) [Doxycycline HCl]	91.6 ± 4.1	106	90.6 ± 17	83.7	84 ± 14	104	89.9 ± 2.7	118 ± 14	98.7 ± 9.1
O=C(C1CCCCC1)N1CC(=O)N2CCc3ccccc3C2C1 (configuration not stated) [Praziquantel]	99.2 ± 15	132	94.6 ± 5.6	93.1	134 ± 17	112	96.7 ± 4.2	94 ± 20	114 ± 7.9
CCOC(=O)[C@H](CCc1ccccc1)N[C@@H](C)C(=O)N1[C@H](C(=O)O)C[C@H]2CCCC[C@@H]21 [Trandolapril]	121 ± 2.9	148	115 ± 11	98.7	124 ± 12	130	112 ± 20	109 ± 14	174 ± 15
Cc1nnc(C(=O)NC(C)(C)c2nc(C(=O)NCc3ccc(F)cc3)c(O)c(=O)n2C)o1 [Raltegravir (MK-0518)]	126 ± 2	134	97 ± 18	116	93.4 ± 11	118	119 ± 20	116 ± 15	136 ± 7.5
CCn1cc(C(=O)O)c(=O)c2cc(F)c(N3CCN(C)CC3)cc21.CS(=O)(=O)O [Pefloxacin Mesylate]	92.2 ± 33	137	105.3 ± 0.55	103	160 ± 5.2	153	113 ± 2.6	80.5 ± 16	144 ± 11
CS(=O)(=O)O.Cc1ccc(NC(=O)c2ccc(CN3CCN(C)CC3)cc2)cc1Nc1nccc(-c2cccnc2)n1 [Imatinib Mesylate (STI571)]	157 ± 24	86.7	67.7 ± 12	69.7	91.3 ± 11	99	67.8 ± 1.8	88.9 ± 6.2	114 ± 18
CC1(C)SC2C(NC(=O)C(C(=O)[O-])c3ccccc3)C(=O)N2C1C(=O)[O-].[Na+].[Na+] (configuration not stated) [Carbenicillin, Disodium Salt]	93 ± 4.2	92.6	94 ± 0.98	103	86.7 ± 1.1	105	85.4 ± 3.6	110 ± 17	115 ± 2
CCOC(=O)C1=CC(OC(CC)CC)C(NC(C)=O)C(N)C1 (configuration not stated) [Oseltamivir]	111 ± 11	124	96.2 ± 20	97.4	99.2 ± 7.4	91	96.03 ± 0.49	91.98 ± 0.9	126 ± 6.9
C.CCN1CC(CCN2CCOCC2)C(c2ccccc2)(c2ccccc2)C1=O.O (configuration not stated) [Doxapram HCl]	102.9 ± 0.49	198	81.9 ± 14	101	91.2 ± 1.9	105	73.6 ± 5.6	82.8 ± 4.2	117 ± 11
CNS(=O)(=O)Cc1ccc2[nH]cc(CCN(C)C)c2c1 [Sumatriptan]	92.7 ± 1.9	119	84 ± 7.2	90.7	126 ± 3.5	110	98 ± 7.2	95.6 ± 19	110 ± 19
Nc1ccn(CC(CO)OCP(=O)(O)O)c(=O)n1.O.O (configuration not stated) [Cidofovir dihydrate]	120 ± 9.9	136	109 ± 42	94.7	152 ± 12	96.8	88 ± 0.94	97 ± 24	81 ± 1.9
CN(C)NN=C1N=CN=C1C(N)=O [Dacarbazine]	122 ± 9.3	92.9	110.4 ± 0.52	93.5	120 ± 16	82.7	107 ± 8	80.3 ± 24	118 ± 25
Nc1cccc2c1CN(C1CCC(=O)NC1=O)C2=O (configuration not stated) [Lenalidomide (CC-5013)]	111 ± 4.1	107	85.5 ± 10	102	80.5 ± 0.91	101	80.5 ± 12	78.6 ± 3.5	134 ± 6.6
Cc1ccsc1C(=CCCN1CCC[C@@H](C(=O)O)C1)c1sccc1C [Tiagabine hydrochloride]	100 ± 1.8	93.2	90.8 ± 14	86.4	96.1 ± 6.3	95.6	97.2 ± 14	109 ± 34	105 ± 2
Cn1nnc2c(C(N)=O)ncn2c1=O [Temozolomide]	136 ± 12	125	105 ± 15	111	122 ± 17	136	97.8 ± 28	117 ± 5.3	107 ± 16
CN(C)CCC=C1c2ccccc2CCc2ccccc21.Cl [Amitriptyline HCl]	103 ± 18	99.2	87.6 ± 6.1	83.2	105 ± 9.9	135	74.5 ± 4.4	100 ± 1.1	114 ± 2.5
NCCCC(O)(P(=O)([O-])O)P(=O)(O)O.O.O.O.[Na+] [Alendronate]	89.6 ± 12	123	85.1 ± 12	69.5	106 ± 5.1	109	94.7 ± 19	104 ± 5.2	97.5 ± 11

Structure (SMILES)	cell viability (HCI01)	cell viability (HCI03)	cell viability (HCI09)	cell viability (HCI11)	cell viability (HCI13)	cell viability (HCI16)	cell viability (UCD52)	cell viability (WHIM2)	cell viability (WHIM30)
CCCCC(=O)N(Cc1ccc(-c2ccccc2-c2nn[nH]n2)cc1)C(C(=O)O)C(C)C (configuration not stated) [Valsartan]	112 ± 6	118	118 ± 24	97.2	116 ± 24	119	108 ± 10	101 ± 16	199 ± 25
COc1cc(C2c3cc4c(cc3C(OC3OC5COC(C)OC5C(O)C3O)C3COC(=O)C23)OCO4)cc(OC)c1O (configuration not stated) [Etoposide]	103 ± 7.8	94.2	90 ± 4.5	89.4	84 ± 3	69.7	120 ± 4.3	91.8 ± 6	95.3 ± 21
CCCCC(C)(O)C/C=C/[C@H]1[C@H](O)CC(=O)[C@@H]1CCCCCCC(=O)OC (mixture of isomers) [Misoprostol]	95 ± 25	120	107 ± 12	101	123 ± 9.4	112	96.6 ± 8.3	93.1 ± 9.9	107 ± 4.6
COC(=O)C1CC2=CC(=O)CCC2(C)C23OC2CC2(C)C(CC[C@]24CCC(=O)O4)C13 (some centres not stated) [Epleremone]	90.4 ± 5.2	105	100 ± 24	90.1	94.7 ± 9.2	116	100 ± 7.6	108 ± 4.6	114 ± 3.4
CC(CN(C)C)CN1c2ccccc2CCc2ccccc21.O=C(O)/C=C\C(=O)O (configuration not stated) [Trimipramine (maleate)]	99.2 ± 13	101	91.6 ± 9.4	69	92.2 ± 2.7	105	86.9 ± 1.5	77.6 ± 15	93.3 ± 1.9
CS(=O)(=O)c1ccc(C(=O)Nc2ccc(Cl)c(-c3ccccn3)c2)c(Cl)c1 [GDC-0449 (Vismodegib)]	109 ± 40	94.4	69.5 ± 20	104	105 ± 7.7	83.4	67.1 ± 1.8	111 ± 5.5	133 ± 2.4
Nc1nc(F)nc2c1ncn2C1OC(CO)C(O)C1O (configuration not stated) [Fludarabine]	131 ± 27	134	103 ± 10	116	165 ± 10	171	105 ± 4	106 ± 2	121 ± 8.2
Cc1nc2n(c(=O)c1CCN1CCC(c3noc4cc(F)ccc34)CC1)CCCC2O (configuration not stated) [Paliperidone]	106 ± 11	172	94.6 ± 17	86.3	117 ± 4	113	113 ± 7.6	135 ± 24	127 ± 4.2
Nc1nccs1 [Aminothiazole]	147 ± 24	105	101 ± 3.2	117	98.3 ± 7.8	136	91.8 ± 5.1	116 ± 5.8	105 ± 18
O=C(O)c1ccccc1O [Salicylic acid]	106 ± 7.3	114	138 ± 62	116	99.1 ± 7	98.3	120 ± 16	95.1 ± 13	118 ± 23
CNC(=O)CN(CCN(CCN(CC(=O)[O-])CC(=O)NC)CC(=O)[O-])CC(=O)[O-].O.[Gd+3] [Gadodiamide]	99.5 ± 27	111	99 ± 15	90.1	83.6 ± 8.9	112	104 ± 7.4	92.5 ± 29	94.5 ± 5.2
CN(C)CCCN1c2ccccc2CCc2ccccc21.Cl [Imipramine (hydrochloride)]	104 ± 14	88.1	84.9 ± 5.2	60	95.1 ± 1.8	119	90.4 ± 7.2	82.5 ± 12	79.7 ± 8.5
NCC1OC(OC2C(N)CC(N)C(OC3OC(CO)C(O)C(N)C3O)C2O)C(O)C(O)C1O.O=S(=O)(O)O (configuration not stated) [Kanamycin Sulfate]	106 ± 5.6	92.9	90.5 ± 16	96.7	120 ± 31	86.8	81.5 ± 0.83	80.1 ± 15	95.8 ± 11
CNCC(O)c1ccc(O)c(O)c1.O=C(O)C(O)C(O)C(=O)O (configuration not stated) [Epinephrine Bitartrate]	90.1 ± 26	96.3	89 ± 23	90.8	71.7 ± 3.3	96.7	100 ± 8.4	67.4 ± 26	110.2 ± 1.1
COCCc1ccc(OCC(O)CNC(C)C)cc1.COCCc1ccc(OCC(O)CNC(C)C)cc1.O=C(O)C(O)C(O)C(=O)O (configuration not stated) [Metoprolol Tartrate]	126 ± 15	111	112 ± 13	95	81.4 ± 14	112	88.1 ± 13	94.4 ± 13	107 ± 2.7
Cl.c1ccc2c(CC3=NCCN3)cccc2c1 [Naphazoline HCl]	121 ± 18	105	104 ± 20	101	88.7 ± 14	93.3	81.6 ± 9.3	92.3 ± 26	122 ± 21
COc1cc(C(=O)NC2CCCNC2)cc(OC)c1OC (configuration not stated) [Troxipide]	98.8 ± 1	110	107 ± 28	96.3	57.8 ± 3.5	106	96.8 ± 7.8	103 ± 15	137 ± 11
CC(=O)O.C[C@H](N)C(=O)O.NCCCC[C@H](N)C(=O)O.N[C@@H](CCC(=O)O)C(=O)O.N[C@@H](Cc1ccc(O)cc1)C(=O)O [glatiramer acetate]	94.3 ± 13	136	108 ± 11	108	171 ± 16	125	118 ± 10	95.9 ± 38	145 ± 6.9
CC1CCc2c(N3CCC(O)CC3)c(F)cc3c(=O)c(C(=O)O)cn1c23 (configuration not stated) [Nadifloxacin]	83.8 ± 17	122	79 ± 2.1	93.8	103 ± 3.5	120	77.6 ± 6.6	74.2 ± 3.4	122 ± 6.2

Reference: the supplement of paper PMC6992640
